# Assay results taken from PubChem BioAssay (EPA / NIEHS).
# Results filed as inconclusive are left out. The source made the active and inactive calls. How the source made its calls, unless noted: active means hit-call score of the fitted dose curve at least 0.9, where 1 is the maximum; inactive means score below 0.9.
# Legend:
# [1] = ACEA_ER_80hr: ACEA Biosciences xCELLigence Real-Time Cell Analysis on Estrogen Receptor Agonism for Proliferation (AID 2282667; active means hit-call score of the fitted dose curve at least 0.9, where 1 is the maximum); settings: T47D proliferation, impedance (xCELLigence), 80 h
# Outline: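 T-47D cells monitored by electrical impedance (xCELLigence) with compound present throughout; 80 h timepoint, positive-direction fitting versus DMSO. Eight-point 1:4 dilutions from 100 uM final, duplicate plates.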
# [2] = ATG_CRE_CIS: Attagene CIS-FACTORIAL HepG2 Assay for human cAMP Responsive Element (CRE) binding protein 3 (AID 2282926); settings: HepG2 CRE cis-reporter, Attagene multiplexed mRNA; actives raise or lower the signal
# Outline: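 Induced reporter mRNA from a CRE cis element, measured in HepG2 among many multiplexed units at 24 h. Detection used RT-PCR plus capillary electrophoresis of fluorescent fragments; DMSO served as negative control.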
# [3] = biological target: CCAAT/enhancer-binding protein beta (Homo sapiens) (UniProt P17676); assay: ATG_C_EBP_CIS: Attagene CIS-FACTORIAL HepG2 Assay for human CCAAT/Enhancer Binding Protein (C/EBP) beta (AID 2282927); settings: HepG2 Attagene cis-factorial transcription factor reporter; actives raise or lower the signal
# Outline: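 RT-PCR/capillary electrophoresis fluorescence of reporter mRNA, 24 h post-dose, in HepG2 cells carrying transfected cis-promoter reporter units. Bidirectional curve fitting against DMSO baseline captures gain or loss of signal.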
# [4] = ATG_CMV_CIS: Attagene CIS-FACTORIAL HepG2 Assay for human CMV (Internal Marker) (AID 2282928); settings: HepG2 CMV promoter reporter, transcription factor profiling; actives raise or lower the signal;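 further: endpoint acts as a background internal control marker rather than a target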
# Outline: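 Reporter transcripts from transfected HepG2 cells are isolated after 24 h of chemical dosing, reverse-transcribed and amplified. Fragments labeled with 6-FAM are cut with HpaI and quantified by capillary electrophoresis; DMSO defines baseline.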
# [5] = ATG_DR4_LXR_CIS: Attagene CIS-FACTORIAL HepG2 Assay for human Liver X Receptor (LXR), DR4 submotif (AID 2282929); settings: HepG2 Attagene DR4 cis-reporter, mRNA transcription; actives raise or lower the signal
# Outline: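 Transiently transfected HepG2 liver cells; cis-regulated reporters; 24 h dosing. RT-PCR plus CE read-out of reporter mRNA. DMSO baseline, bidirectional curve fitting.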
# [6] = biological target: Aryl hydrocarbon receptor (Homo sapiens) (UniProt P35869); assay: ATG_Ahr_CIS: Attagene CIS-FACTORIAL HepG2 Assay for human Aryl Hydrocarbon Receptor (Ahr) (AID 2282930); settings: HepG2 AhR cis-factorial reporter transcription; actives raise or lower the signal
# Outline: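 HepG2 cells transiently transfected with cis-element-driven multiplexed reporter transcription units; endogenous transcription factor activity measured as reporter mRNA 24 h after dosing. RT-PCR, 6-FAM labelling, HpaI digestion, capillary electrophoresis; bidirectional fitting versus DMSO baseline.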
# [7] = ATG_AP_1_CIS: Attagene CIS-FACTORIAL HepG2 Assay for human Activator Protein 1 (AP-1) (AID 2282931); settings: HepG2 Attagene cis-factorial AP-1 reporter mRNA; actives raise or lower the signal
# Outline: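 We transfected HepG2 cells transiently with a set of cis-regulated reporter transcription units, dosed them for 24 h, and quantified reporter mRNA via RT-PCR and capillary electrophoresis, scoring gain or loss of signal relative to DMSO.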
# [8] = ATG_AP_2_CIS: Attagene CIS-FACTORIAL HepG2 Assay for human Activator Protein 2 (AP-2) (AID 2282932); settings: HepG2 AP-2 cis-reporter, Attagene transcription factor profiling; actives raise or lower the signal
# Outline: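 Cells (HepG2) transfected with promoter-driven reporter constructs, treated 24 h. Total RNA reverse-transcribed, reporter cDNA PCR-amplified, FAM-labelled by primer extension, digested, resolved by capillary electrophoresis. Activity fitted both directions versus DMSO.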
# [9] = ATG_BRE_CIS: Attagene CIS-FACTORIAL HepG2 Assay for human Bone Morphogenetic Protein (BMP) Response Element (BRE) (AID 2282933); settings: HepG2 BMP response element reporter, Attagene transcription factor profiling; actives raise or lower the signal
# Outline: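 A HepG2 multiplex reporter system measured inducible reporter mRNA 24 h post-dosing. Detection: RT-PCR, 6-FAM primer extension, HpaI digestion, capillary electrophoresis. Activity fitted bidirectionally relative to DMSO.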
# [10] = biological target: Retinoic acid receptor alpha (Homo sapiens) (UniProt P10276); assay: ATG_DR5_RAR_CIS: Attagene CIS-FACTORIAL HepG2 Assay for human Retinoic Acid Receptor Alpha (RARE), DR5 submotif (AID 2282934); settings: HepG2 Attagene cis-factorial RARE DR5 reporter, mRNA; actives raise or lower the signal
# Outline: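 HepG2 cells transiently transfected with multiplexed reporter units under cis (DR5 RARE) promoters, so endogenous transcription factor activity is measured. After 24 h compound exposure, reporter mRNA is quantified by RT-PCR with fluorescent labelling and capillary electrophoresis; bidirectional fitting versus DMSO.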
# [11] = biological target: Transcription factor E2F1 (Homo sapiens) (UniProt Q01094); assay: ATG_E2F_CIS: Attagene CIS-FACTORIAL HepG2 Assay for human E2F Transcription Factor 1 (AID 2282935); settings: HepG2 Attagene cis-reporter, E2F reporter RNA transcripts; actives raise or lower the signal
# Outline: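 First, HepG2 cells were transfected with reporter transcription units. Next, they were dosed for 24 h. Then RNA was isolated, converted to cDNA, PCR-amplified, FAM-labeled, HpaI-digested and analyzed by capillary electrophoresis.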
# [12] = ATG_M_61_CIS: Attagene CIS-FACTORIAL HepG2 Assay for M61 Transcription Factor (Internal Marker) (AID 2282937); settings: HepG2 Attagene CIS-FACTORIAL M61 internal marker reporter; actives raise or lower the signal
# Outline: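 Multiplexed reporter mRNA assay, HepG2 human hepatoma cells, 24 h treatment. Signal: FAM-labelled, HpaI-digested RT-PCR fragments by CE. Fit: bidirectional, baseline DMSO.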
# [13] = ATG_EGR_CIS: Attagene CIS-FACTORIAL HepG2 Assay for human Early Growth Response 1 (EGR1) (AID 2282938); settings: HepG2 Attagene CIS-FACTORIAL EGR reporter mRNA; actives raise or lower the signal
# Outline: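 Multiplexed cis-reporter system in human hepatoma HepG2 cells, transiently transfected. Cells are dosed for 24 h; reporter transcripts are amplified, fluorescently tagged and sized by capillary electrophoresis, with DMSO as negative control.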
# [14] = ATG_M_19_CIS: Attagene CIS-FACTORIAL HepG2 Assay for M19 Transcription Factor (Internal Marker) (AID 2282939); settings: HepG2 Attagene CIS-FACTORIAL M19 internal marker reporter; actives raise or lower the signal
# Outline: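 Chemical-treated HepG2 (24 h) with MRTU constructs; reporter transcripts detected by fluorescent RT-PCR fragment analysis on capillary electrophoresis. Internal background marker, DMSO as baseline.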
# [15] = ATG_ERE_CIS: Attagene CIS-FACTORIAL HepG2 Assay for Estrogen Response Element (ERE) (AID 2282940); settings: HepG2 ERE cis-reporter, Attagene RNA transcript; actives raise or lower the signal
# Outline: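 Human liver cells (HepG2) bearing transiently transfected, promoter-regulated reporter units were exposed 24 h. Reporter mRNA induction was detected by capillary electrophoresis of labelled RT-PCR products and fitted bidirectionally to DMSO.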
# [16] = ATG_Ets_CIS: Attagene CIS-FACTORIAL HepG2 Assay for human Erythroblast Transformation Specific (ETS) (AID 2282941); settings: HepG2 ETS cis-reporter transcription, actives raise or lower the signal
# Outline: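 Bidirectional fit versus DMSO of reporter mRNA signal, detected by RT-PCR and capillary electrophoresis in HepG2 cells transiently transfected with cis-element reporters and dosed 24 h.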
# [17] = biological target: Hepatocyte nuclear factor 3-beta (Homo sapiens) (UniProt Q9Y261); assay: ATG_FoxA2_CIS: Attagene CIS-FACTORIAL HepG2 Assay for human Forkhead box A2 (FOXA2) (AID 2282942); settings: HepG2 cis-reporter transcription factor activity, 24 h; actives raise or lower the signal
# Outline: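 Multiplexed cis-element reporter assay in transiently transfected HepG2. Twenty-four hours post-dosing, RNA was reverse-transcribed, amplified, FAM-labelled, HpaI-digested and separated by CE. Activity gain or loss relative to DMSO.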
# [18] = ATG_FoxO_CIS: Attagene CIS-FACTORIAL HepG2 Assay for human Forkhead box O (FoxO) (AID 2282943); settings: HepG2 Attagene cis-reporter, FoxO element, mRNA; actives raise or lower the signal
# Outline: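 HepG2 cells transiently transfected with cis-promoter-driven multiple reporter transcription units; 24 h after chemical dosing, reporter mRNA quantified by RT-PCR, fluorescent primer extension, HpaI digestion and capillary electrophoresis. Bidirectional fitting versus DMSO baseline.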
# [19] = ATG_GATA_CIS: Attagene CIS-FACTORIAL HepG2 Assay for human GATA Binding Protein (AID 2282944); settings: HepG2 GATA cis-element reporter, Attagene multiplex mRNA; actives raise or lower the signal
# Outline: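 Transfected cis-reporter HepG2 cells were treated with chemicals for 24 hours. Total RNA was then converted to cDNA, amplified with reporter-specific primers and analysed by fluorescent capillary electrophoresis, using DMSO-treated wells as baseline.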
# [20] = ATG_E_Box_CIS: Attagene CIS-FACTORIAL HepG2 Assay for human Enhancer Box (E-box) (AID 2282936); settings: HepG2 E-box cis-reporter transcription, actives raise or lower the signal
# Outline: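 Endogenous transcription factor activity was sensed in human HepG2 liver cells through transfected cis-promoter reporter units. After 24 h of dosing, total RNA was reverse-transcribed and reporter cDNA resolved by capillary electrophoresis.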
# Chain of Retinoic acid receptor alpha (Homo sapiens) (P10276 whole entry, looked up): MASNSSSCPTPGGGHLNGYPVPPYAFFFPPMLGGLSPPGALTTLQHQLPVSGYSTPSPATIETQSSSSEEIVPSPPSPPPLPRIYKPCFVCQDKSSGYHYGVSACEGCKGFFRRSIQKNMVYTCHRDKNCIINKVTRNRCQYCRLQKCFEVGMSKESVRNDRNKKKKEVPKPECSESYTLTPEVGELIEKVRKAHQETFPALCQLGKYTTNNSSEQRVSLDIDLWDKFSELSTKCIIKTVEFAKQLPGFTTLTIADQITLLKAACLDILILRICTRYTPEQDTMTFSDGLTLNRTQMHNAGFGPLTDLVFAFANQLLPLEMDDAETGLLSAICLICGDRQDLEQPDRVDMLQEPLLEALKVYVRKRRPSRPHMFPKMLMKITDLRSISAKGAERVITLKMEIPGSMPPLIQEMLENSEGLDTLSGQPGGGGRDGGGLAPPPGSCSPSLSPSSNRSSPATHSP
# Chain of Hepatocyte nuclear factor 3-beta (Homo sapiens) (Q9Y261 whole entry, looked up): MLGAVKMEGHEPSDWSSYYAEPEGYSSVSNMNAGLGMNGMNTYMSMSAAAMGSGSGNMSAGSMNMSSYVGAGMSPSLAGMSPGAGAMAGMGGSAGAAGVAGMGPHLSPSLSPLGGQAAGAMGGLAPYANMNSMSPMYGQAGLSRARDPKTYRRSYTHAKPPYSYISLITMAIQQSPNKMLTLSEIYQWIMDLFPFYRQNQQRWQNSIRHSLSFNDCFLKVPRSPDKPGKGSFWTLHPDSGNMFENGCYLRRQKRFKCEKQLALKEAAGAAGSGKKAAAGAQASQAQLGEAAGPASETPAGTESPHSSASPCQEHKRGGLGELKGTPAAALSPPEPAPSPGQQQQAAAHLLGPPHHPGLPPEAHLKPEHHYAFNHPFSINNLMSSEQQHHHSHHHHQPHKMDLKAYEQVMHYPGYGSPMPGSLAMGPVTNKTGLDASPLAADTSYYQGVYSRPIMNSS
# Chain of CCAAT/enhancer-binding protein beta (Homo sapiens) (P17676 whole entry, looked up): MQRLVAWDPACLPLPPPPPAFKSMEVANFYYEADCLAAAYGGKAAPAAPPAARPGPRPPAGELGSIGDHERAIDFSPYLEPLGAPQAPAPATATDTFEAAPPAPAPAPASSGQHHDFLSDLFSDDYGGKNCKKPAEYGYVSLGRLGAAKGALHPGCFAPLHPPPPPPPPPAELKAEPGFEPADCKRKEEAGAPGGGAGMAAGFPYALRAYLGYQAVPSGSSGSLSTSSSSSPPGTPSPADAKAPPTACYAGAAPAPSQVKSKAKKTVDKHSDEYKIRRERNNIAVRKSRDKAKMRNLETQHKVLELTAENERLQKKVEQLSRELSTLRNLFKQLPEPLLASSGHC
# Chain of Transcription factor E2F1 (Homo sapiens) (Q01094 whole entry, looked up): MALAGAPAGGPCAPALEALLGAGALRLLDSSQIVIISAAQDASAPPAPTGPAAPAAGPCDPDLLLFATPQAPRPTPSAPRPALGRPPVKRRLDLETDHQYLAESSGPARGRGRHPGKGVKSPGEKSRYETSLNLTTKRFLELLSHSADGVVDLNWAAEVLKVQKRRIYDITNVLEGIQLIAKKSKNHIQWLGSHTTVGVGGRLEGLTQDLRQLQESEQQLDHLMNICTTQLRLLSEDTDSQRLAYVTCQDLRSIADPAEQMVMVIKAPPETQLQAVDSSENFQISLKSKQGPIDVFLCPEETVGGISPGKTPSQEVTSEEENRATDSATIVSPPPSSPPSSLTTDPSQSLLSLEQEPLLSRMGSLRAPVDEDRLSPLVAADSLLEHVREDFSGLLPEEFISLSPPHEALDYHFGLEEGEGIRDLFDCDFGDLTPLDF
# Chain of Aryl hydrocarbon receptor (Homo sapiens) (P35869 whole entry, looked up): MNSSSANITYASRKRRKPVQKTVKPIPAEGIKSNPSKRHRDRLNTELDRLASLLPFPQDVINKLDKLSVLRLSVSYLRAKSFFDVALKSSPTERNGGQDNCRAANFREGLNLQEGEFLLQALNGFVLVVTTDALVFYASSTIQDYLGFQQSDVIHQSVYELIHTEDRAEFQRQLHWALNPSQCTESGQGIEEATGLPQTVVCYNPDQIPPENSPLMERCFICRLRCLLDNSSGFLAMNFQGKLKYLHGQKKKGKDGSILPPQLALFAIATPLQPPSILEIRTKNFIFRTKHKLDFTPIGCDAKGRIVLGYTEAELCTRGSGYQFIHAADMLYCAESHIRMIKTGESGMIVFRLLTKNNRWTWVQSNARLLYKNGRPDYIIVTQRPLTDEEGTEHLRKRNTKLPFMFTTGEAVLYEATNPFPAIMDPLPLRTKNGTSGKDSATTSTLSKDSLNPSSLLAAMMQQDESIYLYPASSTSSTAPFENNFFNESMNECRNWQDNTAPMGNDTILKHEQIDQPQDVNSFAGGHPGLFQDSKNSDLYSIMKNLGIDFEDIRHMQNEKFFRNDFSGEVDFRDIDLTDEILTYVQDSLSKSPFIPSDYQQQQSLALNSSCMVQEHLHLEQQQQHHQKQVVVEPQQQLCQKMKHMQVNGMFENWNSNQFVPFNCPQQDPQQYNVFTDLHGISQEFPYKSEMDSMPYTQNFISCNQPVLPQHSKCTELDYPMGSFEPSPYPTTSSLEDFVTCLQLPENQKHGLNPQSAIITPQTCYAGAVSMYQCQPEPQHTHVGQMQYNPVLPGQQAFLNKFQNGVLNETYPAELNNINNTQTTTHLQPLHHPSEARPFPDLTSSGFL
structure (smiles),measurement,setting,value
CC(c1cc(C(C)(C)C)cc(C(C)(C)C)c1O)c1cc(C(C)(C)C)cc(C(C)(C)C)c1O,outcome,[1],inactive
same,outcome,[2],inactive
same,outcome,[3],inactive
same,outcome,[4],inactive
same,outcome,[5],inactive
same,outcome,[6],inactive
same,outcome,[7],inactive
same,outcome,[8],inactive
same,outcome,[9],inactive
same,outcome,[10],inactive
same,outcome,[11],inactive
same,outcome,[12],inactive
same,outcome,[13],inactive
same,outcome,[14],inactive
same,outcome,[15],inactive
same,outcome,[16],inactive
same,outcome,[17],inactive
same,outcome,[18],inactive
same,outcome,[19],inactive
CCC1COC(=O)O1 (centres undefined),outcome,[1],inactive
same,outcome,[2],inactive
same,outcome,[3],inactive
same,outcome,[4],inactive
same,outcome,[5],inactive
same,outcome,[6],inactive
same,outcome,[7],inactive
same,outcome,[8],inactive
same,outcome,[9],inactive
same,outcome,[11],inactive
same,outcome,[20],inactive
same,outcome,[12],inactive
same,outcome,[13],inactive
same,outcome,[14],inactive
same,outcome,[15],inactive
same,outcome,[17],inactive
same,outcome,[18],inactive
same,outcome,[19],inactive
C=CCOC(=O)c1ccc(C(=O)OCC=C)c(C(=O)OCC=C)c1,outcome,[1],inactive
same,outcome,[2],inactive
same,outcome,[3],inactive
same,outcome,[4],inactive
same,outcome,[5],inactive
same,outcome,[6],inactive
same,outcome,[7],inactive
same,outcome,[8],inactive
same,outcome,[9],inactive
same,outcome,[10],inactive
same,outcome,[11],inactive
same,outcome,[12],inactive
same,outcome,[13],inactive
same,outcome,[14],inactive
same,AC50,[15],22.8 µM (active)
same,outcome,[16],inactive
same,outcome,[17],inactive
same,outcome,[18],inactive
same,outcome,[19],inactive
C=CCCCCCCCCC=O,outcome,[1],inactive
same,outcome,[2],inactive
same,outcome,[3],inactive
same,outcome,[4],inactive
same,outcome,[5],inactive
same,outcome,[6],inactive
same,outcome,[7],inactive
same,outcome,[8],inactive
same,outcome,[9],inactive
same,outcome,[11],inactive
same,outcome,[20],inactive
same,outcome,[12],inactive
same,outcome,[14],inactive
same,AC50,[15],88.7 µM (active)
same,outcome,[16],inactive
same,outcome,[17],inactive
same,outcome,[18],inactive
same,outcome,[19],inactive
C/C=C/C=C/CCCCCCCO,outcome,[1],inactive
same,outcome,[2],inactive
same,outcome,[3],inactive
same,outcome,[4],inactive
same,AC50,[5],183 µM (active)
same,outcome,[6],inactive
same,AC50,[7],127 µM (active)
same,outcome,[8],inactive
same,AC50,[9],156 µM (active)
same,outcome,[11],inactive
same,outcome,[20],inactive
same,AC50,[13],100 µM (active)
same,outcome,[14],inactive
same,outcome,[15],inactive
same,outcome,[16],inactive
same,outcome,[17],inactive
same,outcome,[18],inactive
same,outcome,[19],inactive
Cc1c(O)cccc1O,outcome,[1],inactive
same,outcome,[2],inactive
same,outcome,[3],inactive
same,outcome,[4],inactive
same,outcome,[5],inactive
same,AC50,[6],37.8 µM (active)
same,outcome,[7],inactive
same,outcome,[8],inactive
same,outcome,[9],inactive
same,outcome,[10],inactive
same,outcome,[11],inactive
same,outcome,[20],inactive
same,outcome,[12],inactive
same,outcome,[14],inactive
same,AC50,[15],61.4 µM (active)
same,outcome,[16],inactive
same,outcome,[17],inactive
same,outcome,[19],inactive
C=CCCCCCCCCO,outcome,[1],inactive
same,outcome,[2],inactive
same,outcome,[3],inactive
same,outcome,[4],inactive
same,outcome,[5],inactive
same,AC50,[6],29.3 µM (active)
same,outcome,[7],inactive
same,outcome,[8],inactive
same,outcome,[9],inactive
same,outcome,[11],inactive
same,outcome,[20],inactive
same,outcome,[12],inactive
same,outcome,[13],inactive
same,outcome,[14],inactive
same,outcome,[15],inactive
same,outcome,[16],inactive
same,outcome,[17],inactive
same,outcome,[18],inactive
same,outcome,[19],inactive
